Assays:
Test in all cases: DAPPL (digital affinity profiling via proximity ligation, sequencing); 10 mM Tris-HCl pH 7.5, 50 mM NaCl, 1 mM DTT, 4% glycerol, room temperature, 30 min; GST-TFs on glutathione beads, 16-mer random dsDNA library, 0.1% formaldehyde crosslink after washing; high values mean tight binding
Settings in all cases: protein: recombinant; tags: N-terminal GST; dsDNA, one strand shown
ERG = biological target: T1, ERG (Homo sapiens, UniProt P11308 1-479)
T1 sequence: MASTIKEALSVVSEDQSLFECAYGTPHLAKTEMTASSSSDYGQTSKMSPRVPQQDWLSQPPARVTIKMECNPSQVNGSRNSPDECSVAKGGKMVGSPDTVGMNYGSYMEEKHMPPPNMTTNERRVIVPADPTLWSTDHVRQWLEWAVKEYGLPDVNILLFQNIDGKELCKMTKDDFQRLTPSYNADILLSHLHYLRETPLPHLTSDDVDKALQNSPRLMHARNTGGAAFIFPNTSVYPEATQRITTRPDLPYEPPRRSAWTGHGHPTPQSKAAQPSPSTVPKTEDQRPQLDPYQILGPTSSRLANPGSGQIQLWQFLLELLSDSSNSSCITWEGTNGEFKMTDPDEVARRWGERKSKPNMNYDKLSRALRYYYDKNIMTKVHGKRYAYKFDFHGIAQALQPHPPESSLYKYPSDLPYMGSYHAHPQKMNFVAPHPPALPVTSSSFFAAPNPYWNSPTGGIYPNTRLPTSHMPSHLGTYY
Method in brief: (§1)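 Binding signal is each hexamer's read frequency for a factor divided by its frequency in the tag-only sample. The factors were GST-fused human transcription factors from yeast, captured on glutathione beads, DNA-barcoded and pooled with that sample. Pools were incubated with 200 nmole of a random double-stranded 16-mer DNA library in Tris/NaCl/DTT/glycerol buffer at room temperature for 30 min, then washed, crosslinked with 0.1% formaldehyde, proximity-ligated with BsaI/T4 ligase (1 h, 37 °C), PCR-amplified and sequenced on an Illumina NextSeq500.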

EHF = biological target: T2, EHF (Homo sapiens, UniProt Q9NZC4 1-300)
T2 sequence: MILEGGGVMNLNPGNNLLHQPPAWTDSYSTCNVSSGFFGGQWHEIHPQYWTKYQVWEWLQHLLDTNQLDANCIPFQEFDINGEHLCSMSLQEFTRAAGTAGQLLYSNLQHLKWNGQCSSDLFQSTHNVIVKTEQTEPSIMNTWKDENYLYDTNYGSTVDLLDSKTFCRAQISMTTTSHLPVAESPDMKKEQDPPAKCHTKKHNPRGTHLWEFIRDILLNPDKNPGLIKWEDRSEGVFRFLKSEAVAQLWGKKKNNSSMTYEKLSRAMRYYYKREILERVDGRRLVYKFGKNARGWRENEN
Method in brief: as §1

SPIB = SPIB (Homo sapiens, UniProt Q01892 1-262)
SPIB, sequence (Q01892 whole entry): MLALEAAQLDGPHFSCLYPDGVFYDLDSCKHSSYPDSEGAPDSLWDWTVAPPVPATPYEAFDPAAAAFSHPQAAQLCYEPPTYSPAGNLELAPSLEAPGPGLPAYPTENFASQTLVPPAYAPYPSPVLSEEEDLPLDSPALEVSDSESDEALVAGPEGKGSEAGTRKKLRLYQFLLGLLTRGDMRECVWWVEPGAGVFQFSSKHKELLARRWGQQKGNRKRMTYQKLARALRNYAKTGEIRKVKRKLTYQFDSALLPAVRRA
Method in brief: as §1

ETV5 = ETV5 (Homo sapiens, UniProt P41161 1-510)
ETV5, sequence (P41161 whole entry): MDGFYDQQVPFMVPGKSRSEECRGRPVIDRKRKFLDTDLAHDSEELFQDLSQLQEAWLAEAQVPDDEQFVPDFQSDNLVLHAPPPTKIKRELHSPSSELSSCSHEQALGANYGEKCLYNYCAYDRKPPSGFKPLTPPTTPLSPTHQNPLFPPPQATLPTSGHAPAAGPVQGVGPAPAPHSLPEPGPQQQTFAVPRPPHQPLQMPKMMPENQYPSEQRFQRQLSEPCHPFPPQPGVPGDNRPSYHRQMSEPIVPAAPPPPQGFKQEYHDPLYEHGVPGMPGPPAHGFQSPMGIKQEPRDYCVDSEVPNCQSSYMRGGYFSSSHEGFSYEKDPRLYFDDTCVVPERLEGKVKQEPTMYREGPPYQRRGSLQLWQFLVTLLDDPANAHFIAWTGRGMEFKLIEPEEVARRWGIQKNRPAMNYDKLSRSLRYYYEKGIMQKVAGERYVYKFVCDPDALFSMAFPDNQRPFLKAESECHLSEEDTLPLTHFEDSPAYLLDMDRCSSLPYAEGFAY
Method in brief: as §1

ELF4 = ELF4 (Homo sapiens, UniProt Q99607 1-663)
ELF4, sequence (Q99607 whole entry): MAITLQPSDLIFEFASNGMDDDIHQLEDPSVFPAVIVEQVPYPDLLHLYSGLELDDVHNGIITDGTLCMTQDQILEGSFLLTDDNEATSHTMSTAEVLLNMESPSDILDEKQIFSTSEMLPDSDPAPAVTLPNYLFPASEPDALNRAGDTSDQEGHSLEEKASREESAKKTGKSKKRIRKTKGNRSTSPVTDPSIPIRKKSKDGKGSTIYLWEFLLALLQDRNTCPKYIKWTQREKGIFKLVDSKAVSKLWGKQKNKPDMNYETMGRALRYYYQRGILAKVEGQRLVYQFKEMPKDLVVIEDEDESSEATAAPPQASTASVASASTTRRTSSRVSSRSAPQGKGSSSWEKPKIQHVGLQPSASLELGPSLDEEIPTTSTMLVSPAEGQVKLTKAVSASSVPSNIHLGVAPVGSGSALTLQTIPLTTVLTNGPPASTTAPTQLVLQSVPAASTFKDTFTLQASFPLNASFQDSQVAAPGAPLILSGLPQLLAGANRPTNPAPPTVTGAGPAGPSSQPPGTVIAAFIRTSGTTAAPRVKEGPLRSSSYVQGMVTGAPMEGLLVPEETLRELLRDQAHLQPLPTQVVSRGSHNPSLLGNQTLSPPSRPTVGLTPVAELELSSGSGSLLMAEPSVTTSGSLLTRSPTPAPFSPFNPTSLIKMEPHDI
Method in brief: as §1

ETV2 = biological target: T3, ETV2 (Homo sapiens, UniProt O00321 1-342)
T3 sequence: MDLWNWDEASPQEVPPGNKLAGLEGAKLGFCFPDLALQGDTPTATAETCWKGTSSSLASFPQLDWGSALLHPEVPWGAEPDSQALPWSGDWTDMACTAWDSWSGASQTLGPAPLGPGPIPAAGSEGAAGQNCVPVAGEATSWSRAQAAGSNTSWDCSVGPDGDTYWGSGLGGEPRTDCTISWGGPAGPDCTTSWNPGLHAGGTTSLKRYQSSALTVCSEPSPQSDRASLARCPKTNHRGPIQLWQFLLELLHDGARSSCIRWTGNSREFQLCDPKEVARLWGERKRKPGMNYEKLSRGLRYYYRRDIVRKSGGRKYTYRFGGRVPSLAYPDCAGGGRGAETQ
Method in brief: as §1

ELF3 = biological target: T4, ELF3 (Homo sapiens, UniProt P78545 1-371)
T4 sequence: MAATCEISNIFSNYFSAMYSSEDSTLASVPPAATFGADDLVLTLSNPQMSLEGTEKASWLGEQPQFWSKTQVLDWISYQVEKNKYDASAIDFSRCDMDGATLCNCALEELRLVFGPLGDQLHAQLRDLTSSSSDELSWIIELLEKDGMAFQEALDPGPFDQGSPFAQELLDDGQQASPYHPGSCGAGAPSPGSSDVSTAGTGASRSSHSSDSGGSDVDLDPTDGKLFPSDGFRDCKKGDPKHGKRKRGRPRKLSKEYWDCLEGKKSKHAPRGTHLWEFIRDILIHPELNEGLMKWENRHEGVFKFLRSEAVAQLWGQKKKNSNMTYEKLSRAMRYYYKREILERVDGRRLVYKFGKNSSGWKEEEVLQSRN
Method in brief: as §1

ERF = biological target: T5, ERF (Homo sapiens, UniProt P50548 1-548)
T5 sequence: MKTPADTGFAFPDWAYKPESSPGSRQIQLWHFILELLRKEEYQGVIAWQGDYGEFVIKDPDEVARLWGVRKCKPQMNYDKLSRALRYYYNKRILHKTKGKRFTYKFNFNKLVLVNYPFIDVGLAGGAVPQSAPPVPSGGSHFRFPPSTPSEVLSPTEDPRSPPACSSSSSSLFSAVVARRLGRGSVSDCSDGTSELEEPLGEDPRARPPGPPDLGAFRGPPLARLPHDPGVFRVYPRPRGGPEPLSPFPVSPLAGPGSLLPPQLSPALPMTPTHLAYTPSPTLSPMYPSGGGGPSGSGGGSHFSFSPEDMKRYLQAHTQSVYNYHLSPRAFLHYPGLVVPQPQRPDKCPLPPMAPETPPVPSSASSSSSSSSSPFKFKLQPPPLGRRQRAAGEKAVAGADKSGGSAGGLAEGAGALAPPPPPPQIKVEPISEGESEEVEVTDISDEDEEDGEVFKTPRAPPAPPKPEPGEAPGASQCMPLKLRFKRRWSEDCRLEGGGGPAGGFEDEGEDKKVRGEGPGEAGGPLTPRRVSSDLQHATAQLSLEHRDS
Method in brief: as §1

ETV3L = biological target: T6, ETV3L (Homo sapiens, UniProt Q6ZN32 1-361)
T6 sequence: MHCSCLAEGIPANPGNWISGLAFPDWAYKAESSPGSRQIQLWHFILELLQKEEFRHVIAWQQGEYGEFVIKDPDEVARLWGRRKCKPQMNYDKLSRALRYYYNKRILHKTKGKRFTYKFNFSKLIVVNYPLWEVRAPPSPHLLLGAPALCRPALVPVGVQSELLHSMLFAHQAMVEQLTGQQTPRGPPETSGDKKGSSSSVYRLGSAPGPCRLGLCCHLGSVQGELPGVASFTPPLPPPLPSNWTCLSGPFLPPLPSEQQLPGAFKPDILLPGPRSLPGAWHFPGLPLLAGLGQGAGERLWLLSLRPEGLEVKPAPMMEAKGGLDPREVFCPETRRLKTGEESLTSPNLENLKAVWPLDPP
Method in brief: as §1

ETS2 = biological target: T7, ETS2 (Homo sapiens, UniProt P15036 1-469)
T7 sequence: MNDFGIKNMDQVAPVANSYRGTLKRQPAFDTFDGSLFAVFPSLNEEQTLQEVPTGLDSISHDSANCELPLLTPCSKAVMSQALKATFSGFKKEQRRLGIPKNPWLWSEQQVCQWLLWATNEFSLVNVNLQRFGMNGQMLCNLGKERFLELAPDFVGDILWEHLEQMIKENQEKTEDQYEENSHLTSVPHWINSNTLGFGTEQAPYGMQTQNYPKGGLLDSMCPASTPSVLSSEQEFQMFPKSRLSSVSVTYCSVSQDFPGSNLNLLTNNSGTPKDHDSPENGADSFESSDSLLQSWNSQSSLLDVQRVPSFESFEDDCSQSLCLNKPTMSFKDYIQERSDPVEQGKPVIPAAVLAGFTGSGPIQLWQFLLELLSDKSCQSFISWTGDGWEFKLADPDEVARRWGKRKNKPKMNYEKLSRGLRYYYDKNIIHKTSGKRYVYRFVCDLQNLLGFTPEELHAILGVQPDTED
Method in brief: as §1

SPDEF = biological target: T8, SPDEF (Homo sapiens, UniProt O95238 1-335)
T8 sequence: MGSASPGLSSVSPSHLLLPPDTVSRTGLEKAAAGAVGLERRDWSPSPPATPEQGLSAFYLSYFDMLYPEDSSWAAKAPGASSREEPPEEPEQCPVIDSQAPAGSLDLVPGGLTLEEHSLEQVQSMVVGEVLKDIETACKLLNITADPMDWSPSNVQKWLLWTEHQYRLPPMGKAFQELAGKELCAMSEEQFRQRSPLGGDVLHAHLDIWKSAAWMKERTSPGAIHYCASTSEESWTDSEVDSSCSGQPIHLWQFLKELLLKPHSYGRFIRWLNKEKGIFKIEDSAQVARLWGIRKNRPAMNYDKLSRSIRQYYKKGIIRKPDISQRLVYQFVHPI
Method in brief: as §1

ETV6 = ETV6 (Homo sapiens, UniProt P41212 1-452)
ETV6, sequence (P41212 whole entry): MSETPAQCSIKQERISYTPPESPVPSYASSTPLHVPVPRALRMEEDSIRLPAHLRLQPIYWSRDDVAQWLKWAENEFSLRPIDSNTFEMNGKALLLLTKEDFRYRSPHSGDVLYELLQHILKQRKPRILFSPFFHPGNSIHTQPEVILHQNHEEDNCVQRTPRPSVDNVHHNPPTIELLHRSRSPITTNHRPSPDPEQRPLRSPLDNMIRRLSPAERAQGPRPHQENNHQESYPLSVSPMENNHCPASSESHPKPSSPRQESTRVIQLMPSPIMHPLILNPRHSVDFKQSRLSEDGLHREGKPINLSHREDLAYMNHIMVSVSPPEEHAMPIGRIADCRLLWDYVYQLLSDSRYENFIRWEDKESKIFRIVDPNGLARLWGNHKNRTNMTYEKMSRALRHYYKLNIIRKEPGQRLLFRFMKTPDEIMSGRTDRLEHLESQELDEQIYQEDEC
Method in brief: as §1

GABPA = biological target: T9, GABPA (Homo sapiens, UniProt Q06546 1-454)
T9 sequence: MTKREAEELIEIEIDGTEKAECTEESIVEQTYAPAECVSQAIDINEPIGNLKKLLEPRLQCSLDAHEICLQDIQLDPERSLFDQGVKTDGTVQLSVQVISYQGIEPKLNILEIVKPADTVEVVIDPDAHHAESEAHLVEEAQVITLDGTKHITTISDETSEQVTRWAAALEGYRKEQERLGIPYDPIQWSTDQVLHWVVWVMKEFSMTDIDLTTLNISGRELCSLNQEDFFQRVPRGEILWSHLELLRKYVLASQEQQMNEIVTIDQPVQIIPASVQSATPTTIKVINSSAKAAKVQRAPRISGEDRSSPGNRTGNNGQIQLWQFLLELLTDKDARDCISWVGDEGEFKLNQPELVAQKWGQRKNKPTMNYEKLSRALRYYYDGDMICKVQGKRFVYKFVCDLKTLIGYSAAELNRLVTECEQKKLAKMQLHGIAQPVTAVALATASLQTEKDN
Method in brief: as §1

TAGGAT
binding signal (ERG): 1.07 fold enrichment (6-mer frequency, TF over GST control)
binding signal (EHF): 1.06 fold enrichment (6-mer frequency, TF over GST control)
binding signal (SPIB): 1.03 fold enrichment (6-mer frequency, TF over GST control)
binding signal (ETV5): 1.03 fold enrichment (6-mer frequency, TF over GST control)
binding signal (ELF4): 1 fold enrichment (6-mer frequency, TF over GST control)
binding signal (ETV2): 1.03 fold enrichment (6-mer frequency, TF over GST control)
binding signal (ELF3): 1.03 fold enrichment (6-mer frequency, TF over GST control)
binding signal (ERF): 1.02 fold enrichment (6-mer frequency, TF over GST control)
binding signal (ETV3L): 1.06 fold enrichment (6-mer frequency, TF over GST control)
binding signal (ETS2): 1.03 fold enrichment (6-mer frequency, TF over GST control)
binding signal (SPDEF): 1.22 fold enrichment (6-mer frequency, TF over GST control)
binding signal (ETV6): 1.06 fold enrichment (6-mer frequency, TF over GST control)

AGAGCT
binding signal (GABPA): 1.04 fold enrichment (6-mer frequency, TF over GST control)
binding signal (EHF): 1.01 fold enrichment (6-mer frequency, TF over GST control)
binding signal (ETV5): 1.03 fold enrichment (6-mer frequency, TF over GST control)
binding signal (ELF3): 1.03 fold enrichment (6-mer frequency, TF over GST control)

Source: publication PMC7862700, “An all-to-all approach to the identification of sequence-specific readers for epigenetic DNA modifications on cytosine”
